# High-throughput results (PubChem)
# Most compounds without a hit are left out; they make up all but 6.1% or so of the library.
# D1 agonist = activates the human D1 dopamine receptor; P21728; HEK293 T-REx D1 cells, calcium flux, agonist mode; activation, % at 2 µM; 1% of 360,000 active; in the data active = activation above about 30%; also: 0% is about no effect
#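 Agonism was scored from calcium flux recorded over 180 s (1 read/s) after pintool compound addition, following a 10-cycle baseline. Cells were inducible force-coupled HEK293 TREx D1, plated overnight at 30 C and loaded with no-wash calcium dye.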
# D3 ag = activates the human D3 dopamine receptor; 0.58% of 410,000 active; max activation, %; AID 652048; D3R DiscoveRx beta-arrestin cells, luminescence, 90 min; in the data active = max activation above about 30%; also: 0% is about no effect
# Target sequence (P35462 whole entry, looked up): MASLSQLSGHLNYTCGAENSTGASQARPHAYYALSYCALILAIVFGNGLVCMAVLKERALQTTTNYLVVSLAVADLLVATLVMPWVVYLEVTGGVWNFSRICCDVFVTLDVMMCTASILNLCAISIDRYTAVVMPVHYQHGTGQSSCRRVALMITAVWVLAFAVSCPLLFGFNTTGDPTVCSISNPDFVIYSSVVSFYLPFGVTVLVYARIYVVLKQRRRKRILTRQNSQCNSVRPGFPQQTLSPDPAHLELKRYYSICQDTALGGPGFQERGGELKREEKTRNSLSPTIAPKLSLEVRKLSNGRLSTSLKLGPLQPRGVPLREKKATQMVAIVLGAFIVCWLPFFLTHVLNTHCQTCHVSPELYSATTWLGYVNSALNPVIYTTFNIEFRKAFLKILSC
#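 Agonist mode: compounds and dopamine controls were applied to plated cells for 90 min at 37 degrees C after an overnight attachment at 1500 cells/well. Luminescent read-out followed 30 - 60 minutes at room temperature with DiscoveRx detection reagent.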
# D1 antag = human D1 dopamine receptor antagonism; AID 504652; activity change, negative = inhibition, % at 10 µM; 3.2% of 360,000 active; HEK293 TREx D1 cells, calcium flux, dopamine EC80; stronger effect = lower value; in the data active = activity change below about -30%; also: % is scaled to controls: 0 for no effect and ±100 for the full control effect
#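 Calcium flux readout: force-coupled, inducible Hek293 Trex D1 line, cells induced overnight at 30 C with tetracycline, dye-loaded 30–90 min at RT. Antagonism scored against EC80 dopamine challenge given 180 s after compound.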
# D3 antag = blocks the human D3 dopamine receptor | max response, negative = inhibition, % | 2.5% of 360,000 active | AID 652054 | D3R cells, DiscoveRx beta-arrestin luminescence, antagonist mode; stronger effect = lower value; in the data active = max response below about -50%; also: % is scaled to controls: 0 for no effect and ±100 for the full control effect
#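 Cells expressing the human receptor were seeded at 1500 cells/well, incubated overnight at 37 degrees C in 5% CO2, then exposed to library compounds with dopamine controls for 90 minutes at 37 degrees C before luminescent detection.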
# D1 PAM = human D1 dopamine receptor positive modulation; HEK293 TREx D1 cells, calcium flux, dopamine EC20 potentiation; 0.036% of 360,000 active; potentiation, % at 10 µM; P21728; in the data active = potentiation above about 30%; also: 0% is about no effect
# * hit, by the source's call; ? = inconclusive; / = no result shown; ! = a repeat was not active.
SMILES,D1 agonist,D3 ag,D1 antag,D3 antag,D1 PAM
COc1ccc2c(=O)c(C)c(-c3ccccc3)oc2c1CN(C)C,/,-6,/,/,/
CCN(CC)c1ccc(/C=C/C(=O)c2ccc(Br)cc2)cc1,425*,-8,-67*,-14,-8
NNC(=O)c1cc(O)c(O)c(O)c1,-1,5,-36*,-1,-11
O=C(O)c1cc(-c2ccc(Br)s2)nc2ccccc12,2,2,0,-2,2
Cc1ccc(NS(=O)(=O)c2cc([N+](=O)[O-])ccc2NNC(=S)Nc2cc(C)ccc2C)c(C)c1,2,-18,-15,-23,8
O=C(CCC(=O)OCC(F)(F)C(F)F)Nc1ccc(Cl)cc1,3,1,17,23,0
COc1ccc(-c2oc3ccc(N4CCOCC4)cc3c2C#CCO)cc1,/,18,/,95,/
O=C(Nc1ccc(F)cc1)c1ccc(Cn2nc(N3CCN(c4ccccc4)CC3)ccc2=O)o1,1,-2,-32*,/,-5
COc1cccc(CNCc2ccc(OC)c3ccccc23)c1OC,50*,-11,-41*,3,-9
COc1cc(NC(=O)c2ccc3c(c2)S(=O)(=O)N=C2CCCCCN23)cc(OC)c1,5,-2,-5,3,-2
O=Cc1ccc2ccc3cccnc3c2n1,0,-17,12,-14,-1
COc1ccc(CN2CCN(C(=O)c3cccc(OC)c3OC)CC2)cc1OC,5,0,5,1,0
O=C(CCNS(=O)(=O)c1cccs1)Nc1nccs1,2,-7,-32*,12,-6
O=C(COC(=O)/C=C/c1ccccc1Cl)NC(=O)NCc1ccccc1,32*,-11,-11,20,8
C[C@@H]1CN([C@@H](C)CO)C(=O)c2cc(Br)cnc2O[C@@H]1CN(C)S(C)(=O)=O,/,0,/,-9,/
COc1cc(/C=C2\NC(=S)N(C)C2=O)ccc1O,16,4,-5,0,-2
CCOC(=O)C1=C(c2ccccc2)N=c2s/c(=C\c3ccc(O)cc3)c(=O)n2C1c1cccs1 (stereo not given),31*,-3,5,-57*,2
COc1ccc(C(C[N+](=O)[O-])c2c(-c3ccccc3)cc3ccccn23)cc1 (stereo not given),7,-3,5,-50*,-1
COc1ccc(OC)c2c1CCC2=O,0,3,-65*,-52*,-8
COc1ccc(CCNC(=O)c2cc(-c3ccccc3O)n[nH]2)cc1OC,3,2,-33*,-6,-1
CC(=O)N1CCc2c(sc3c2c(=O)n(CCc2ccccc2)c(=O)n3Cc2cccc(C)c2)C1,6,-2,-13,/,-5
COc1ccc(S(=O)(=O)n2nc(-c3ccco3)nc2NCc2ccc(C(C)C)cc2)cc1,7,-1,6,/,-1
O=C(O)c1cccc(NC(=O)C2CC(=O)N(Cc3ccccc3)C2)c1 (stereo not given),2,4,6,-51*,5
Fc1ccccc1N1CCN(Cc2cc(-c3ccccc3)on2)CC1,2,-5,-27,-88*,-1
O=C(COC(=O)c1cccc(F)c1)Nc1cccc(S(=O)(=O)N2CCCCC2)c1,/,1,/,10,/
SMILES,D1 agonist,D3 ag,D1 antag,D3 antag,D1 PAM
c1ccc(OCc2nn3c(-c4n[nH]c5c4CCC5)nnc3s2)cc1,2,7,6,-52*,-1
COc1ccc(C(=O)NC(C(=O)NCC(=O)Nc2c(C)cccc2C)C(C)C)cc1 (stereo not given),1,0,-19,10,-4
Cc1c(-c2ccc(F)cc2)nc(N)c(C#N)c1-c1cccnc1,2,-6,10,9,5
CCOC(=O)C1(C)C=C(Nc2ccc(OC)cc2)C(=O)N1c1ccccc1 (stereo not given),2,5,-42*,/,-3
CCCSc1ccc(-c2nn(-c3ccccc3)cc2/C=C(/C#N)C(=O)NCCCOC)cc1,3,-10,12,3,2
Cc1ccc(OCc2nn3c(-c4n[nH]c5c4CCC5)nnc3s2)cc1,1,/,7,/,-6
CN1C(=O)/C(=C/c2cccc(Cl)c2)Sc2ccc(C(=O)NCc3cccnc3)cc21,12,-5,-40*,3,-10
O=C(NCCSc1c(-c2ccc(Br)cc2)[nH]c2ccccc12)c1ccc(S(=O)(=O)N2CCOCC2)cc1,-1,15,-7,/,0
Cc1ccc(OCC(O)CN2CCC(Cc3ccccc3)CC2)c(C)c1 (stereo not given),20,-8,-6,-56*,-13
O=P(c1ccccc1)(c1ccccc1)C(c1ccco1)N1CCOCC1 (stereo not given),4,-28,-18,-61*,-6
O=C(NCCc1ccccc1)c1ccc(-c2ccc(F)c(F)c2)c2ccoc12,/,-6,/,0,/
CSc1nsc(/C=C/Nc2ccc(O)cc2C)c1C#N,2,-3,8,-55*,-2
OC(CN1CCN(Cc2ccccc2)CC1)c1ccc(F)cc1 (stereo not given),5,-45,-27,-18,-8
Nc1ncnc2c1ccn2[C@H]1CN(Cc2ccc(Cl)cc2)C[C@@H](CO)O1,/,10,/,0,/
CCOCCNC(=O)c1ccccc1C(=O)NCCOCC,1,-4,-8,14,-3
COc1cccc(CNC(=O)Cn2nc3c(cc2=O)CCCC3)c1OC,0,-5,2,/,-2
CC(=O)NCCNc1nc2cc(-c3ccc4c(ccn4C)c3)sc2c(=O)n1C,/,9,/,3,/
OC(COc1ccccc1F)CN1CCC(Cc2ccccc2)CC1 (stereo not given),16,-25,-42*,-81*,-18
COc1ccc(CNS(=O)(=O)c2cc(Br)cc3c2N(C(C)=O)C(C)C3)cc1 (stereo not given),1,0,-5,-89*,-6
Cc1oc2ccc(O)c(CN3CCN(C)CC3)c2c1C(=O)Nc1cccc(C(F)(F)F)c1,62*,-12,-46*,/,4
CCSC1=NC2(CCCCC2)Nc2sc3c(c21)CCCC3,2,0,-1,-61*,-1
COc1ccc(N2C(=O)c3ccccc3NC(=O)C2C(=O)NCc2ccco2)cc1 (stereo not given),/,-2,/,-15,/
CC1CCCCN1CCCNC(=O)c1cc(Sc2cccc(Cl)c2)nc2ccccc12 (stereo not given),19,-13,-42*,/,-1
C1=C(CCNc2ncnc3c2[nH]c2ccccc23)CCCC1,20,2,-34*,4,-5
Cn1c(CCN2CCCC2)nc2cc(NS(=O)(=O)c3ccc(Cl)cc3)ccc21,25,-11,-24,?,-3
Cc1ccccc1CC1C(=O)Nc2ccc(Br)cc21 (stereo not given),48*,10,3,/,32*
O=C(CSc1ncnc2c1oc1ccccc12)OCc1ccccc1,12,30*,-6,11,6
Cn1c(=O)n(C)c2cc(N3CCOCC3)c(NC(=O)c3c(F)cccc3F)cc21,0,-1,17,/,0
